Epigenetic derep: regulators of epigenetic silencing causing reporter derepression in mouse cells | AID 1865 | Potency, µM (highest dose often 53.9 µM), for the others: at the highest dose GFP activation, usual class: activators | hit rate 0.2% among 280,000 | murine LDR cells, GFP reporter derepression, 30 h; also: % of control where 0% means no effect; nearly all actives have a fitted effect of over 60% in size
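Murine LDR cells bearing a silenced CMV-driven GFP reporter were exposed to compound for 30 h at 37 C. After PBS washes, GFP-positive cells (20-120 um objects) counted by laser-scanning microplate cytometry.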
PINK1 expr mod: PINK1 expression modulation | PINK1 immunofluorescence, high-content cytometry, 24 h | Potency, µM (highest dose often 76.6 µM), for the others: at the top dose activation (PINK1 increase), hits mostly activators | hit rate 0.2% among 410,000 | AID 624263; active = well fitted activation curve with a large enough effect; inconclusive = small, poorly fitted or top-dose-only effect; cell line not stated here; also: % of control where 0% means no effect; nearly all actives have a fitted effect of over 65% in size
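Decision-based qHTS: stable cells, 24 h exposure to five compound concentrations, CCCP as control. Fixed cells stained for PINK1 plus nuclear, mitochondrial and cell markers, cytometer read.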
Gal4-VP16 FLuc: Gal4-VP16 reporter inhibition counter-screen. Drosophila S2 Gal4-VP16 UAS-luciferase, luminescence, 20 h. Potency, µM (top dose mostly 53.6 µM), for the others: top-dose activity, negative = inhibition, actives largely listed as inhibitors. hit rate 3.5% among 310,000;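 also: Gal4-VP16 expression switched on by copper sulfate through the metallothionein promoter; % is scaled to controls: 0 for no effect and ±100 for the full control effect; nearly all actives have a fitted effect of over 50% in size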
ClpP mod: qHTS Assay for Activators of ClpP; purified B. subtilis ClpP, FRET peptide cleavage, 20 min; hit rate 1.9% among 340,000; ATP-dependent Clp protease proteolytic subunit (Bacillus subtilis (strain 168)), P80244; Potency, µM (highest dose often 57.5 µM), inactives show at the highest dose activity change, negative = active; AID 651965, 2013; active = well fitted falling curve with a large enough effect; inconclusive = small, poorly fitted or top-dose-only effect; inactive = no such curve, though single readings can be large or run the other way; also: the source files actives as falling curves though it sought activators and does not explain the sign; nearly all actives have a fitted effect of over 65% in size
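Buffer: 100 mM Tris/HCl pH8, 100 mM KCl, 0.05% low protease BSA, 2.5% glycerol, 0.01% Tween-20. ClpP 10 microg/mL final; 20 min RT; delta FRET normalized to ADEP and DMSO controls.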
RORg inh: ROR gamma (mouse) transcription inhibition; Drosophila S2 Gal4-RORgamma UAS-luciferase reporter, 20 h; Potency, µM (doses to about 53.6 µM), for inactives: top-dose activity change, negative = inhibition, hits mostly inhibitors; hit rate 5.4% among 310,000; AID 2551; also: % is scaled to controls: 0 for no effect and ±100 for the full control effect; nearly all actives have a fitted effect of over 60% in size
Target sequence (P51450 whole entry, looked up, the tested form may be a part): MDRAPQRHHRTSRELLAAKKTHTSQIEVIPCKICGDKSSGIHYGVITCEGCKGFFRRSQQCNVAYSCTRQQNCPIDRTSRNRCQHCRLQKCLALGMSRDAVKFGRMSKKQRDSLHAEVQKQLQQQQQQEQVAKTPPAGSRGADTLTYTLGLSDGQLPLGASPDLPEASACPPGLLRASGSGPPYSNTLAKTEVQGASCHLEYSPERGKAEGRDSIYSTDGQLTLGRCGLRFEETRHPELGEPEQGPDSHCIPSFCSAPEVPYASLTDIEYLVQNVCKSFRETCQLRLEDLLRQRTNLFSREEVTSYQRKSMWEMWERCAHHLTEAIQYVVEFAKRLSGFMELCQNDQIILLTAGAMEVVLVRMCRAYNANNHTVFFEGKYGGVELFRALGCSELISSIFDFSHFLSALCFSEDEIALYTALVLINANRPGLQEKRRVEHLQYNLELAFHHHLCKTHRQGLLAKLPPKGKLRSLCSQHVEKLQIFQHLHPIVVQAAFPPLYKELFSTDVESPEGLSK
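Luminescence from a UAS-regulated Photinus luciferase reporter in stably transfected Drosophila Schneider cells is measured; decreased signal marks ROR gamma inhibition. Fusion expression is induced by 700 uM copper sulfate for 20 hr.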
Sfp PPTase inh: inhibitors of Bacillus subtilis Sfp phosphopantetheinyl transferase | Potency, µM, for the others: largest response in the series, negative = inhibition, actives largely listed as inhibitors | Q9F4F7 | hit rate 3.5% among 310,000 | AID 1490 | Biochemical Sfp PPTase activity, qHTS;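 also: the enzyme is Sfp with the accession as filed and its product quenches rhodamine fluorescence; 0% = enzyme reaction without inhibitor and -100% = no enzyme wells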
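Fluorescence-quenching assay with 15 nM Sfp, 5 uM rhodamine-CoA and 12.5 uM BHQ-2-labelled ybbR peptide in pH 7.6 Hepes/MgCl2 buffer. Enzyme was pre-incubated with compound for 15 min at room temperature. Rate was taken from the 30-min fluorescence change (525/598 nm).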
Active calls of the source: *; ? = inconclusive; / = not tested or not shown; [ ] = remark or other dose. Rows were chosen to be rich in hits. Some 8.1% of all compounds tested hit in one or more screens of this group. Unless noted, calls follow the shape of the dose curve; as a rule, active = well fitted curve in the direction sought with a large enough effect; inconclusive = small, poorly fitted or top-dose-only effect, or another doubt; inactive = no such curve, though single readings can be large; an effect the other way counts as inactive or inconclusive. Potency is read from the fitted curve at half-maximal effect.

SMILES	Epigenetic derep	PINK1 expr mod	Gal4-VP16 FLuc	ClpP mod	RORg inh	Sfp PPTase inh
CCN1c2ccccc2-c2nc3ccccc3n2C1c1cccnc1 (stereo unspecified)	0.0%	/	0.8%	31.6µM*	?	10.1%
CCn1c(-c2ccccc2O)n[nH]c1=S	0.0%	19.9%[38.3 µM]	-25.9%	-4.8%	12.6µM*	?
CCOC(=O)c1ccc(NC(=S)N(CCN2CCCCCC2)Cc2cccs2)cc1	-1.9%	-0.4%	?	/	12.6µM*	7.9%
O=C(N/N=C/c1c[nH]c2ccccc12)c1cc(-c2cccc3ccccc23)n[nH]1	-1.0%	6.3%	?	/	-44.8%	18.6%
CC1(C)C2CCC(C2)C1(C)NC(=O)CNCc1cccs1 (stereo unspecified)	-1.4%	2.6%	4.6%	1.4%	14.4%	89.1µM*
O=c1[nH]c2ccccc2nc1-c1cccs1	1.0%	-1.2%	-0.8%	14.1µM*	20.2%	9.8%
COc1ccc(-n2nnnc2SCC(=O)N2CCOCC2)cc1	-0.8%	4.3%	-7.5%	0.2%	32.1%	30.9%
O=C(NCC1(N2CCOCC2)CCCC1)c1cnn(-c2nccc(-c3cccs3)n2)c1C1CC1	/	0.8%	/	/	/	/
COc1cccc(NC(=S)N2CCC(Cc3ccccc3)CC2)c1	/	0.4%	17.8µM*	-1.6%	7.08µM*	5.9%
COc1cc(/C=C/c2ccc3cccc(O)c3n2)cc(Br)c1OC	/	6.8%	5.01µM*	/	1.26µM*	?
COc1ccccc1-c1c(C)nn2c(NCCN3CCCC3)cc(C)nc12	-0.8%	1.2%	7.08µM*	-8.1%	6.31µM*	9.7%
CCOc1ccc(CNC(=S)N/N=C/c2cccnc2)cc1	0.0%	2.2%	?	0.6%	7.94µM*	26.0%
Cc1nnc(NC(=O)CSc2nnc(CNC(=O)c3ccc(S(=O)(=O)N(C)C)cc3)o2)s1	/	2.6%	1.0%	-8.0%	-40.8%	-3.8%
Cc1ccc(Nc2cc(-c3ccccc3)nc3ncnn23)cc1	-1.1%	5.1%	?	-4.1%	11.2µM*	4.7%
COc1cccc2c(=O)cc(C)n(CC(=O)Nc3cccc(C)c3)c12	2.1%	0.5%	11.2µM*	3.6%	?	11.4%
O=C(NCC1(N2CCOCC2)CCCC1)c1cnn(-c2nccc(-c3ccco3)n2)c1C1CC1	/	0.4%	/	/	/	/
CCc1cccc(CC)c1NC(=S)NCCc1ccc(O)c(O)c1	0.9%	3.5%	-14.1%	-3.3%	12.6µM*	-24.7%
CCN(CC)S(=O)(=O)c1ccc(C(=O)Nc2nnc(C(C)C)s2)cc1	0.0%	4.0%	-12.7%	-4.1%	-4.2%	11.2%
O=C(Nc1nc(-c2ccccn2)cs1)c1cc(Cl)ccc1[N+](=O)[O-]	?	1.6%	2.82µM*	/	1.12µM*	44.7µM*
CCOc1ccc(CCNC(=O)c2cnc3sc(N4CCCCC4)nn3c2=O)cc1	-4.0%	1.5%	/	-8.9%	/	/
Cc1ccc(C(=O)Oc2ccc(Br)cc2C(=S)N2CCOCC2)cc1	/	-2.1%	-9.0%	/	6.5%	-23.0%
COc1cccc(C2CCCN2Cc2nc(CCC(C)C)no2)c1 (stereo unspecified)	-1.8%	12.4%	-15.9%	-2.8%	-26.5%	-8.3%
Cc1ccc(NC(=O)Cn2cnc3sc(C(=O)O)c(C)c3c2=O)cc1Cl	-1.6%	1.4%	/	0.2%	/	/
Cn1c(/C(C#N)=C/c2ccc(C(F)(F)F)cc2)nc2ccccc21	?	1.0%	/	-6.7%	/	/
Cc1cc(Nc2ccc(Cl)cc2)n2ncnc2n1	/	-0.4%	5.0%	-0.1%	-2.9%	-5.0%
Cc1ccc(O)c2ncccc12	/	/	8.91µM*	/	5.01µM*	18.7%
Cc1[nH]n(-c2ccc([N+](=O)[O-])cc2)c(=O)c1C=NCCc1c(C)[nH]c2ccccc12	-0.1%	-0.7%	1.1%	-3.5%	16.5%	79.4µM*
